Screening results from PubChem BioAssay.
ALDH1A1 inh: inhibitors of human aldehyde dehydrogenase 1A1; Purified ALDH1A1, NADH fluorescence, propionaldehyde substrate; hit rate 7.3% among 220,000; Potency, µM (titrated, usually from 75.3 µM), inactives show top-dose activity, negative = inhibition, most hits filed as inhibitors;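 also: potency is read from the fitted curve at half-maximal effect; plate controls were no enzyme wells and a reference inhibitor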
Target sequence (P00352 whole entry, looked up): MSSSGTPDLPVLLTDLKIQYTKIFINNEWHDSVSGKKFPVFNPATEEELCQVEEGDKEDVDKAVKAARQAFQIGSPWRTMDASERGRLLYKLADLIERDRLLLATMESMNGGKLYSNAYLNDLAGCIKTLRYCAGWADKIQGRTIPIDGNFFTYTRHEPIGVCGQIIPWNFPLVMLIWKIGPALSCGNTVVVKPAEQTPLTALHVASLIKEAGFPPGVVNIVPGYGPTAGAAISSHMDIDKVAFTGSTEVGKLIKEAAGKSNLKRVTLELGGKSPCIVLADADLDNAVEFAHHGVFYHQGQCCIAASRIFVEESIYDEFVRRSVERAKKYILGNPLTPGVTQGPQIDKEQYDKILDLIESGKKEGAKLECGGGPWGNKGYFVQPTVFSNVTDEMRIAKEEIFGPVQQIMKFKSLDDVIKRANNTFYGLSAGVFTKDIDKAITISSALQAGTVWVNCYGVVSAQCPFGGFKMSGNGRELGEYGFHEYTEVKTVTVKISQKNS
PNC inhibitor: inhibitors of perinucleolar compartment assembly. PC3M PTB-GFP, PNC prevalence imaging, 16 h; active compounds read low. activity change (PNC), negative = inhibition, % at 10 µM. hit rate 3.1% among 140,000;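 active = readout at or below -70, meaning at least 70% loss of cells showing the perinucleolar compartment, a nuclear body marking cancer cells; inconclusive = readout between -30 and a set limit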;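 also: plate controls were DMSO wells for no effect and camptothecin positive control wells for full effect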
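Read-out is percentage of cells bearing a perinucleolar compartment, from automated 20x imaging of fixed, Hoechst-stained PC3M PTB-GFP cells. Cells were seeded 4 h, then exposed 16 h to compound (23 nl of library stock) in duplicate plates.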
HPGD inh: inhibitors of human 15-hydroxyprostaglandin dehydrogenase (HPGD); purified HPGD, NADH fluorescence kinetic, PGE2 substrate; Potency, µM, for inactives: at the highest dose activity change, negative = inhibition, usual class: inhibitors; hit rate 4.3% among 150,000; also: potency is read from the fitted curve at half-maximal effect
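NADH formation kinetics: reaction with 30 uM PGE2 and 1 mM NAD+ (final), 20 nM enzyme, Tris-HCl pH 8 with Tween 20, after 15 min compound preincubation at room temperature. Fluorescence change, last versus first of five reads.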
The depositor's hits bear a star; ? = inconclusive; . = not tested or not shown; [ ] = dose if it differs, or a comment. The list is not random: actives were taken first. Their share in the collection is about 11%. Unless noted, calls follow the shape of the dose curve; as a rule, active = well fitted inhibition curve with a large enough effect (not every such curve was filed as active); inconclusive = small, poorly fitted or top-dose-only effect, or another doubt; inactive = no such curve, though single readings can be large or run the other way. Unless noted, % is scaled to controls: 0 for no effect and ±100 for the full control effect.

SMILES	ALDH1A1 inh	PNC inhibitor	HPGD inh
Cc1cc(C)n(C(=O)c2cc(F)c(F)cc2C)n1	1%	.	.
Cc1c(C(=O)Nc2ccc3c(c2)CCC3)cccc1[N+](=O)[O-]	9.5µM*	-114*	-26%
CCn1c(SCC(=O)Nc2ccccc2)nnc1-c1ccc(S(=O)(=O)N2CCOCC2)cc1	?	18	-13%
Cc1ccc(CN2C(=O)CCC2C(=O)NCc2ccccc2Cl)cc1 (configuration not stated)	-4%	.	.
CCOC(=O)C(C)Sc1nc2c(c(=O)[nH]c(=O)n2C)n1CCc1ccccc1 (configuration not stated)	13µM*	-5	-15%
O=c1cnc2cnc(Oc3ccccc3)nc2n1C[C@H]1CCCO1	?	.	-14%
CCOC(=O)c1c(C)[nH]c(C)c1C(=O)COC(=O)/C=C/c1ccc(Cl)cc1	12%	7	-5%
CCNc1ccc(Br)cc(C(=O)/C=C/c2c(Cl)cccc2Cl)c1=O	7.9µM*	80	8.9µM*
O=c1nc2c(O)cccn2c2c1c(=O)[nH]c1ccccc12	20µM*	?	?
Cc1cc(C)c(NC(=O)C(C)c2cccc(C(=O)c3ccccc3)c2)c(C)c1 (configuration not stated)	-1%	12	-6%
CCOC(=O)Nc1ccc(OCc2nnc3c4ccccc4c(C)nn23)cc1	0%	.	.
COc1ccc(OCC(=O)N/N=C\c2ccco2)cc1	9%	.	.
O=c1cc(-c2ccc(O)cc2)oc2ccc(O)cc12	4%	.	20µM*
CC(C)Nc1nnc(SCC(=O)NCc2ccc3c(c2)OCO3)s1	18µM*	.	.
Nn1cc(-c2ccccc2)nc1SCC(=O)NCC(F)(F)F	3%	.	.
NN1C(=O)/C(=C\c2ccco2)SC1=S	1.3µM*	.	.
Cc1cc(Cl)ccc1OCc1nnc2n1CCCCC2	5%	.	.
Nc1[nH]n2c(=O)cc(-c3ccccc3)nc2c1N=Nc1ccc2c(c1)OCO2	3%	.	.
O=C(O)/C=C/C(=O)NC1CC1	3%	.	.
O=C(Nc1ccc(N2CCOCC2)cc1)c1cccnc1	2%	17	-16%
CC1CCN(CC(=O)Nc2sc3c(c2C#N)CCC3)CC1	?	9	.
CC(=O)C1=C(C)NC(=O)NC1c1ccccc1 (configuration not stated)	9%	-9	-6%
O=C1N/C(=C\c2nc3ccccc3s2)c2ccccc21	5%	.	.
COc1ccc(CCN(C)C(=O)CSc2nnnn2C)cc1OC	5%	.	.
CC(C)Cn1c(SCC(=O)NCc2ccc(Cl)cc2)nnc1-c1cccc(S(=O)(=O)N2CCOCC2)c1	-1%	3	-9%
SMILES	ALDH1A1 inh	PNC inhibitor	HPGD inh
Cn1c(CSc2nnc(SCc3ccccc3)s2)nc2ccccc21	25µM*	27	-26%
COC(=O)c1cc(NC(=O)CC2SC(=Nc3ccccc3)N(CCc3c[nH]c4ccccc34)C2=O)cc(C(=O)OC)c1 (configuration not stated)	4%	-20	.
CCCSC1=N/C(=C\c2ccsc2)C(=O)S1	0%	16	-5%
CCCc1c(C(=O)Nc2cc(C)on2)cnn1-c1ccccc1	18µM*	.	.
Cc1nn(Cc2ccc([N+](=O)[O-])cc2)c(=O)n1-c1cccc(Cl)c1	1%	.	.
COc1ccc(NS(=O)(=O)c2cc(NC(=O)Cn3cnc4c3c(=O)n(C)c(=O)n4C)ccc2C)cc1	-2%	.	.
CCOC(=O)C1C(=O)C=C(c2ccc([N+](=O)[O-])cc2)CC1c1ccccc1 (configuration not stated)	?	-18	?
O=C(Nc1nnc(-c2ccccc2Cl)o1)c1cc2cc([N+](=O)[O-])ccc2s1	-3%	-17	-8%
COCc1[nH]nc2c1C(c1ccc(OC)cc1)C(C#N)=C(N)O2 (configuration not stated)	-9%	?	-10%
CN(C)c1ccnc(Oc2ccc(Cl)cc2)c1C#N	25µM*	73	32µM*
COc1cc(OC)nc(NC(=O)NS(=O)(=O)c2ccc(F)cc2)n1	2%	.	.
COc1ccc(-c2nc(CSCC(=O)NCc3ccc4c(c3)OCO4)c(C)o2)cc1OC	1%	-92*	?
O=C1SC(SCc2ccccc2)=N/C1=C\c1ccco1	-8%	12	-6%
Cc1ccc(-c2nnc(SCc3nc4ccccc4[nH]3)n2Cc2ccco2)cc1	16µM*	18	-29%
CC(=O)Nc1ccc(S(=O)(=O)N2CCOCC2)cc1	0%	41	2%
O=C(CC(c1ccccc1)c1ccccc1)N1CCN(c2ccccn2)CC1	3%	.	.
COC(C(=O)Nc1ccccc1F)c1ccccc1 (configuration not stated)	?	0	-15%
C=CCC(C=C)[N+]1(CC(=O)OC)CCCCC1 (configuration not stated)	-1%	.	.
COc1ccc(OCC(O)CNC(=O)c2ccc(C)cc2)cc1 (configuration not stated)	-8%	.	.
O=C(CN1CCCC1)Nc1ccc(F)cc1	25µM*	.	.
O=C(CSc1nnc(Cc2ccccc2)n1-c1ccc(F)cc1)N1CCOCC1	-62%	15	7%
COc1cccc(NS(=O)(=O)c2ccc3c(c2)CCCN3C(C)=O)c1	?	26	4%
Cc1cc(C)c(Cn2cnc3ccccc32)c(C)c1	4%	.	.
CCOC(=O)C1(C(C)C)Oc2ccccc2C(c2ccc(OC)cc2)=C1C(=O)OC (configuration not stated)	-1%	.	?
COc1ccc([N+](=O)[O-])cc1N(CC1CO1)S(=O)(=O)c1ccc(C)cc1 (configuration not stated)	3%	.	.
SMILES	ALDH1A1 inh	PNC inhibitor	HPGD inh
O=C1CCC(c2ccccc2)=NN1c1nc2ccccc2s1	-7%[13.5 µM]	.	-11%
CC1CCN(CC(=O)Nc2cccc(Cl)c2)CC1	2%	.	.
O=C1CN(S(=O)(=O)c2cc(Cl)ccc2Cl)CCN1	1%	.	.
CCCN1CCC(=NNC(=O)c2ccc(Br)o2)CC1	13µM*	10	-6%
Cc1ccc(C)n1-c1ccc(-c2nnc3n2CCCCC3)s1	?	7	3.2µM*
NC(=S)Nc1cc2ccccc2c2ccccc12	0.4µM*	?	-8%
COC(=O)CN1C(=O)C(O)(CC(=O)c2ccc(C)cc2)c2ccccc21 (configuration not stated)	8.9µM*	31	5%
CCOC(=O)c1c(N)nn(C(=O)CC)c1-c1ccccc1	0%	-100*	-17%
CCN(c1cccc(C)c1)S(=O)(=O)c1ccc2c(c1)CCN2C(C)=O	8%	29	-13%
CC(NC(=O)/C=C/c1ccccc1)c1ccccc1 (configuration not stated)	-4%	.	.
C#CCOC(=O)CCCNc1ccc([N+](=O)[O-])cc1[N+](=O)[O-]	-9%	-17	-14%
CCC(=O)N1C(=O)C2(Nc3ccccc3N2)c2ccccc21	5%	.	.
Cc1ccc2[nH]c(CN3CCC(CO)(CC4CCCCO4)CC3)c(C)c2c1 (configuration not stated)	-7%	.	.
Cc1ccc(/C=C2/SC(=O)N(CC(=O)N3CCOCC3)C2=O)s1	3%	-28	-2%
